Inconclusive results are not listed. The source made the active and inactive calls. Calls follow the shape of the dose curve; as a rule, active = well fitted curve in the direction sought with a large enough effect; inconclusive = small, poorly fitted or top-dose-only effect, or another doubt; inactive = no such curve, though single readings can be large or run the other way.
biological target: Polyunsaturated fatty acid lipoxygenase ALOX15 (Homo sapiens) (UniProt P16050); assay: Counterscreen qHTS for inhibitors of human arachidonate 12S-lipoxygenase (ALOX12): ALOX15 Assay; conditions: purified ALOX15 enzyme activity; series mostly up to 110 µM
Source text: Assay Provider: Theodore R. Holman Ph.D.
University of California, Santa Cruz, California
Human lipoxygenase 12hLO is a member of the closely related lipoxygenase family of enzymes which catalyze the site-specific oxidation of arachidonic acid to various hormone precursor molecules and as such is a candidate for drug development in a variety of disease areas, such as cancer and inflammation. Inhibition of 12hLO activity was screened by utilizing arachidonic acid as a substrate. The extent of hydroperoxide product formation was measured by a secondary chromogenic reaction in which xylenol orange (XO, Sigma-Aldrich, cat. number 39,818-7) reacts with the ferric ions produced from the reaction between the hydroperoxide and ferrous ions. The Fe (III)-XO complex is characterized with red-shifted absorbance at 560 nm. A purified preparation of human 12hLO was supplied by Dr. Holman laboratory, University of California, Santa Cruz.
An assay against arachidonate 15-lipoxygenase (ALOX15) was developed to assess selective inhibition against ALOX12. Desired compounds would show potent inhibition against ALOX12 and minimal to no inhibition against ALOX15.
SEQUENCE No. (e.g., 1, 2, 3, etc.); PARAMETER (e.g., Cells, Incubation, Reagent, etc.); VALUE; DESCRIPTION
1; Enzyme; 3 uL; 40 nM ALOX15 (15hLO-1) enzyme solution dispensed in 1536-well Greiner black, clear bottom plates.
2; Compound; 23 nL; compounds and controls were added.
3; Incubate; 15 min; room temperature.
4; Substrate; 1 uL; 50 uM arachidonic acid (final concentration).
5; Incubate; 30 min; room temperature.
6; Reagent; 4 uL; Fe-XO solution was added to each well.
8; Incubation; 30 min; room temperature
9; Detector; absorbance; Read 1 at 405 nm absorbance using ViewLux (PerkinElmer) CCD imager.
10; Detector; absorbance; Read 2 at 573 nm absorbance using ViewLux (PerkinElmer) CCD imager.
NOTES (numbers refer to sequence above)
1; 40 nM ALOX15 (final concentration) in buffer solution (25 mM Hepes, 0.01% Triton X-100, pH 7.5) was dispensed in columns 1, 2, 5 - 48. Column 1 is neutral (100% activity). Buffer only was dispensed in columns 3 and 4 as no enzyme negative controls. The plates were covered with metal lids with gas-exchange holes.
2; Compounds were pin transferred via a Kalypsys Pin Tool (Wako USA) in column 5 - 48. Control compound was transferred in column 2, titration of nordihydroguaiaretic acid (NDGA, Sigma-Aldrich, N5023) with top concentration of 10 mM in DMSO then 1:2 dilution in duplicate. Dilution factor of 23 nL into 4 uL final assay volume.
3; Covered assay plates were incubated for 15 min at room temperature.
4; Substrate was added to start the reaction; 50 uM arachidonic acid (Sigma-Aldrich, St. Louis, MO) was dispensed throughout the plate.
6; Chromogenic detection reagent solution (divalent iron/xylenol orange, Fe-XO) was added to each well: 200 uM xylenol orange, 300 uM ferrous ammonium sulfate prepared freshly in 50 mM sulfuric acid.
9, 10; Two absorbance readouts were obtained at 405 nm and at 573 nm using a ViewLux high-throughput CCD plate imager (PerkinElmer). The 573 to 405 (Read 2 / Read 1) absorbance ratio was used to compute reaction progress.

Polyunsaturated fatty acid lipoxygenase ALOX15 (Homo sapiens), sequence (P16050 whole entry, looked up): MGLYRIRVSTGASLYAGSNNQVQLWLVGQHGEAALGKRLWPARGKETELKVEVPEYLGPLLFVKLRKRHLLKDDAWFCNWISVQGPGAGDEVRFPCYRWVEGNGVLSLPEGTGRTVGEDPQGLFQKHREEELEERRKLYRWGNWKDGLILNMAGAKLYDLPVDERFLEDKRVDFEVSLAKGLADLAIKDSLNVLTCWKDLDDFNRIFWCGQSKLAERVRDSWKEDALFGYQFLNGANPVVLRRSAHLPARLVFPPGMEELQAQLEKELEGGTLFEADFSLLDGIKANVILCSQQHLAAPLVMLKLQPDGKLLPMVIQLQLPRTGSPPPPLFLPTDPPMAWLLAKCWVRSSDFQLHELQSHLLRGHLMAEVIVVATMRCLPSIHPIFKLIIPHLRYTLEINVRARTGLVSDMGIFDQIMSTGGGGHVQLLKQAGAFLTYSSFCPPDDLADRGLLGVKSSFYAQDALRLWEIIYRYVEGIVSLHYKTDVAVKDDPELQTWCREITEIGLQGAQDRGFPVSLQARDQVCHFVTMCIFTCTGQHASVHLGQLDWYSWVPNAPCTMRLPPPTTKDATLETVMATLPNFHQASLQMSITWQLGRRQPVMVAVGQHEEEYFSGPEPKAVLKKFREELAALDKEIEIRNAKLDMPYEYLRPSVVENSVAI

| Compound | outcome |
| --- | --- |
| COc1ccc(N2CC3CCC(C2)N3C(=O)NC(C)C)cc1 | inactive |
| O=C1NCc2ccccc2CC12CCCN2Cc1cccc(OC(F)(F)F)c1 (stereo not given) | inactive |
| COc1ccccc1C(=O)N1CCn2c(nnc2C2CCNCC2)C1 | inactive |
| CCN1CCCC2(Cc3ccccc3CN(C(=O)c3ccccc3)C2)C1 (stereo not given) | inactive |
| COc1cccc(N2C(=O)NC(=NC3CCCCC3)C23CCCN([S+](=O)([O-])c2cccs2)C3)c1 (stereo not given) | inactive |
| CC1CCCN(c2ncnc3c2CN(C2CCNCC2)C(=O)CN3C)C1 (stereo not given) | inactive |
| N#Cc1ccc(CN2CC(Oc3ccc(F)cc3F)C2)cc1 | inactive |
| COc1cc(CN2CCCCC23Cc2ccccc2CNC3=O)ccc1F (stereo not given) | inactive |
| O=Cc1ccc(-c2ccc(F)cc2)cc1 | inactive |
| COc1cccc([S+](=O)([O-])N2CCCC3(CC(c4cccnc4)=NO3)C2)c1 (stereo not given) | inactive |
| Cc1cc(C(=O)NCc2ccc(F)cc2)c2c(C3CCCNC3)noc2n1 (stereo not given) | inactive |
| CCC(=O)N1Cc2ccccc2CC2(CCN(CC3CCNC3)C2)C1 (stereo not given) | inactive |
| Cc1ccc(-c2ccccc2CN)c(C)c1 | inactive |
| O=C1Nc2ccccc2CC12CN(CC1CCCC1)C2 | inactive |
| Cc1cc(C(=O)NCc2ccc(F)cc2)c2c(C3CCNC3)noc2n1 (stereo not given) | inactive |
| COc1ccc(N2CC3CCC(C2)N3Cc2cccc(Cl)c2)cc1 | inactive |
| CN(C)C(=O)N1Cc2ccccc2OC2(CCN(C(=O)Cc3cnc[nH]3)CC2)C1 | inactive |
| O=C1Nc2ccccc2C12CCN(S(=O)(=O)c1ccccc1)C2 (stereo not given) | inactive |
| COCCNc1ncnc2c1CN(C1CCNCC1)C(=O)CN2C | inactive |
| CCc1nc2c(c(-c3ccc(OC)cc3)n1)CCN(Cc1ccc(C(F)(F)F)cc1)CC2 | inactive |

| Compound | outcome |
| --- | --- |
| O=C(c1ccccc1)N1CCn2c(nnc2C2CCNCC2)C1 | inactive |
| O=C1NCc2ccccc2CC12CCCN2Cc1ccc(Br)cc1 (stereo not given) | inactive |
| CN1CC(=O)N(C2CCCNCC2)Cc2c(NCc3cccs3)ncnc21 (stereo not given) | inactive |
| O=C(c1ccccc1F)N1CCn2c(nnc2C2CCNCC2)C1 | inactive |
| O=C1NCc2ccccc2CC12CCN(Cc1ccc(F)cc1O)C2 (stereo not given) | inactive |
| CN1CC(=O)N(c2ccccc2F)Cc2c(NC3CCNCC3)ncnc21 | inactive |
| CCOCCNc1ncnc2c1CN(C1CCCNC1)C(=O)CN2C (stereo not given) | inactive |
| COC[C@@H]1CCCN1c1ncnc2c1CN(C1CCCNCC1)C(=O)CN2C (stereo not given in full) | inactive |
| CN1CC(=O)N(C2CCCNCC2)Cc2c(NCC3CC3)ncnc21 (stereo not given) | inactive |
| CCc1ccc(CN2CCC3(Cc4ccccc4CNC3=O)C2)s1 (stereo not given) | inactive |
| O=C1NCc2ccccc2CC12CCN(Cc1ccc(F)cc1F)CC2 | inactive |
| CN1CC(=O)N(C2CNC2)Cc2c(NC3CC3)ncnc21 | inactive |
| O=C(c1ccccc1F)N1CCC2(C1)C(=O)N(c1ccccc1)c1ccccc12 (stereo not given) | inactive |
| O=C(c1cc(C2CC2)nc2onc(C3CCNCC3)c12)N1CCCCC1 | inactive |
| CC(C)OCCCNc1ncnc2c1CN(C1CCCNCC1)C(=O)CN2C (stereo not given) | inactive |
| CN(C)CCCC(=O)N1Cc2ccccc2CC2(CCCCN2Cc2ccccc2)C1 (stereo not given) | inactive |
| CNCc1ccc(N2CCCC2)cc1 | inactive |
| CN1CC(=O)N(C2CCNCC2)Cc2c1ncnc2N1CCC(N2CCOCC2)CC1 | inactive |
| COc1ccc(CN2CCCCC23Cc2ccccc2CNC3=O)c(OC)c1 (stereo not given) | inactive |
| CC(C)CNC(=O)c1cc(C2CC2)nc2onc(C3CCCNC3)c12 (stereo not given) | inactive |

From PubChem BioAssay AID1671192 (National Center for Advancing Translational Sciences (NCATS), 2021)
